# Screening data: PubChem BioAssay, several laboratories
# This is a sample that favours compounds with a hit; in the whole collection about 1.4% have one here.
# eLon inh – inhibitors of E. coli Lon protease, primary screen, biochemical, fluorescence polarization | P0A9M0 | purified E. coli Lon protease | inhibition, % at 7.94 µM | actives 0.42% (n = 360,000) | AID 602123, 2011; in the data active = inhibition above about 13%, passing the limit was not always enough;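 also: 0% = enzyme with probe and DMSO and 100% = no enzyme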
# MEX-5 binding – MEX-5 zinc finger RNA-binding disruptors – biochemical, C. elegans, fluorescence polarization, MLPCN library, primary screen; activity score (negative = inhibition of binding), % at 10 µM; actives 0.38% (n = 300,000); Zinc finger protein mex-5 (Caenorhabditis elegans), Q9XUB2; MEX-5/FITC-TCR2 RNA binding; stronger effect = lower value; AID 1832, 2009;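 active = inhibition past about -25% in most replicates, and total fluorescence under double the plate's negative control median, limit read from the data; inconclusive = replicates evenly split on the limit, or fluorescence at least double controls; inactive = too little inhibition in most replicates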;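 also: 0% = DMSO and -100% = 5 µM competing unlabeled TCR2 RNA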
# Target sequence (Q9XUB2 whole entry, looked up): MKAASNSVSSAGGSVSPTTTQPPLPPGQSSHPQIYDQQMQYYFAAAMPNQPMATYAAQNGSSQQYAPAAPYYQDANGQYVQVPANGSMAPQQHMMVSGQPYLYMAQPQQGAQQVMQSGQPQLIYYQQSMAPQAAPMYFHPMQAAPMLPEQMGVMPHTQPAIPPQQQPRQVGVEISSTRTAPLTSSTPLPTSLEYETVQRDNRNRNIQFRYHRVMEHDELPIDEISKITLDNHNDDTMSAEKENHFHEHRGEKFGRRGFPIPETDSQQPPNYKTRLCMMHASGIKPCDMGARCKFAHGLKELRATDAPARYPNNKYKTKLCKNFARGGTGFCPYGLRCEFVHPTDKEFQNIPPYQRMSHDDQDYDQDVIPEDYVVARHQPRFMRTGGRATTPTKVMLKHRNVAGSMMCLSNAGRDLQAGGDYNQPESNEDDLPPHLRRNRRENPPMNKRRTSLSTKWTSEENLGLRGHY
# GLD-1 RNA inh – GLD-1/TGE RNA complex disruptors, primary screen, biochemical, fluorescence polarization | purified GLD-1 + fluorescein TGE RNA | AID 2280, 2010 | inhibition, % at 5.96 µM | Female germline-specific tumor suppressor gld-1 (Caenorhabditis elegans), Q17339 | actives 0.44% (n = 320,000);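 active = percent inhibition above a per-plate cutoff, the plate mean of test compounds plus 3 SD, cut at about 30% in these data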;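 also: 0% = DMSO wells with GLD-1 and probe and 100% = wells lacking GLD-1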
# BCLXL inh – inhibitors of human Bcl-xL, primary screen, biochemical, fluorescence polarization, HTS. Bcl-2-like protein 1 (Homo sapiens), Q07817. GST-Bcl-xL / FITC-Bim BH3 peptide fluorescence polarization. inhibition, % at 10.9 µM. actives 0.7% (n = 320,000);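 active = inhibition above the mean of all tested compounds plus 3 SD, cutoff set per campaign, cut at about 30% in these data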;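 also: 0% = DMSO wells and 100% = unlabeled Bim-BH3 peptide competitor; inhibitors lower millipolarization by displacing the labeled peptide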
# MCL1-BIM inh – inhibitors of MCL1 binding to BIM-BH3, primary screen, biochemical, fluorescence polarization | Induced myeloid leukemia cell differentiation protein Mcl-1 (Homo sapiens), Q07820 | GST-MCL1 / FITC-Bim-BH3 fluorescence polarization | inhibition, % at 10.9 µM | AID 2057, 2009 | actives 0.68% (n = 320,000);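 active = inhibition above the mean inhibition of all tested compounds plus 3 SD, set per campaign, cut at about 40% in these data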;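 also: 0% = DMSO wells and 100% = unlabeled Bim-BH3 peptide control; higher means more loss of mP so more displacement of Bim peptide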
# EBV gp42 inh – Epstein-Barr virus gp42 inhibitors, primary screen, biochemical, uHTS, fluorescence polarization; AID 1085, 2008; actives 0.42% (n = 220,000); Glycoprotein 42 (Epstein-Barr virus (strain AG876)), Q1HVG2; inhibition, % (tested at 21.74 µM); Fluorescence polarization binding assay, mP read-out; in the data active = inhibition above about 50%
# Active calls of the source: *; i = inactive; u = inconclusive; x = not tested or not shown.
SMILES,eLon inh,MEX-5 binding,GLD-1 RNA inh,BCLXL inh,MCL1-BIM inh,EBV gp42 inh
O=C(NNC(=O)c1sccc1-n1cccc1)c1cccc(Cl)c1,8,1,0,0,-4,67*
COc1ccc(/C=C2\CCCC(C(=O)C(F)(F)F)=C2O)cc1OC,x,-34*,-1,-5,-11,-6
Cc1ccc(C)n1-c1cccc(N)c1,x,-4,-11,36*,45*,-10
Cc1c(N=C2N=C(NC(=O)c3ccc(F)cc3)c3ccccc32)c(=O)n(-c2ccccc2)n1C,0,-9,-8,-11,-10,116*
CCOc1ccc(C2C=C(c3ccc(F)cc3)Nc3ncnn32)cc1 (centres undefined),-4,-1,44*,38*,45*,53*
CCCCn1c2nc3ccccc3nc2c2c(=O)n(CCC)cnc21,-12,5,0,4,5,-11
CCOC(=O)C(=O)/C(=C\N(C)C)c1onc(-c2ccccc2)c1C(=O)OC,1,1,-10,-8,-2,132*
CC(=O)c1c(C)c(C)c2n1CCn1c(C)ccc1-2,10,-8,18,36*,31,0
Cc1[nH][nH]c(=O)c1C(c1ccc(O)c([N+](=O)[O-])c1)c1c(C)[nH][nH]c1=O,-5,-48*,-1,7,7,-3
Cc1ccc2[nH]c3c(c2c1)CN(C(=O)CN1CCN(c2cccc(C)c2C)CC1)CC3,13,3,31,38*,25,19
CCOC(=O)CC(=O)CSc1nc(CC)c(C)cc1C#N,7,-1,-4,-6,-3,-4
CCN(CC)c1ccc(/C=N/N2C(=O)c3ccccc3C2=O)c(O)c1,-5,-1,-8,0,-6,-16
Cc1cc(NS(=O)(=O)c2ccccc2)ccc1NS(=O)(=O)c1ccccc1,4,x,x,x,x,x
Cc1ccc(-n2c(N)c(C(=O)Nc3c(C)n(C)n(-c4ccccc4)c3=O)c3nc4ccccc4nc32)cc1,-4,0,6,-6,-18,21
Cc1cc(C)c(S(=O)(=O)Nc2cc(SCC(=O)O)c(O)c3ccccc23)cc1C,x,-56*,12,19,27,-1
COC(=O)C1=C(C)N(c2ccccc2)/C(=C/c2ccco2)C1=O,-5,-28*,5,8,11,-13
O=C(c1ccco1)N1CCN(C(=O)c2cc(-c3ccncc3)nc3ccc(Br)cc23)CC1,-26,-4,1,12,6,x
CC(=O)Oc1ccccc1C(=O)N(C1CCCCC1)C1CCCCC1,-5,-1,-7,1,5,x
COc1ccc(CCN2C(=NC(=O)CC(C)C)SC3CS(=O)(=O)CC32)cc1OC (centres undefined),-4,0,-2,1,4,-17
Cc1ccc2oc(=O)c(/C=C(\O)CC(C)C)nc2c1,-14,u,9,2,0,-14
FC(F)(F)c1cccc(N2CCC(N=CN3CCCCCC3)=N2)c1,1,1,2,7,-2,-1
COc1ccccc1C(=O)Nc1ccnn1C1CCN(C)CC1,-2,x,6,1,0,x
O=C(Nc1nccs1)c1cc(-c2ccccn2)nc2c(Cl)cccc12,-8,-1,-2,-11,-34,x
CCN(C(=O)c1cccc(S(=O)(=O)N2CCc3ccccc32)c1)C1CCS(=O)(=O)C1 (centres undefined),17,x,5,3,2,x
CCS(=O)(=O)NCc1ccc2c(c1)cc(C)n2C,-2,2,9,7,4,0
SMILES,eLon inh,MEX-5 binding,GLD-1 RNA inh,BCLXL inh,MCL1-BIM inh,EBV gp42 inh
COc1ccc(C2c3ccc(O)cc3Oc3ncn(Cc4ccco4)c(=N)c32)cc1OC (centres undefined),-16,-29*,4,19,18,-4
O=C(O)c1ccccc1C(=O)NCCc1c(C(=O)O)[nH]c2ccc(Cl)cc12,8,1,-1,-2,0,0
O=C(O)/C=C/C(=O)Nc1ccc(N2CCOCC2)nc1N1CCOCC1,4,-7,29,39*,31,-1
O=C1Nc2ccccc2SC1=Cc1ccccc1,17,x,x,x,x,x
CC(C)c1ccc(C2C(C(=O)c3ccco3)=C(O)C(=O)N2CCN2CCOCC2)cc1 (centres undefined),-5,-2,-11,4,5,x
CC1CCCN(C(=O)c2ccc(S(=O)(=O)Nc3ccccc3Cl)cc2)C1 (centres undefined),-10,-1,1,36*,1,x
CC(C)(C)CNC(=O)c1cccc2c1C(=O)c1ccc(N3CCCC3)cc1S2(=O)=O,-50,x,32*,x,x,x
N#CC(C(=O)NC1CCCCC1)c1nc2ccccc2nc1N1CCN(c2ccc(F)cc2)CC1 (centres undefined),x,-76*,x,x,x,14
Oc1ccccc1N=Cc1c(O)ccc2oc3c(c12)CCCC3,-16,-4,38*,14,15,37
COc1ccc(Nc2nc(=O)c3cc([N+](=O)[O-])ccc3s2)cc1,0,1,x,x,x,61*
COc1ccc2nccc(/C=C/c3ccnc4ccc(OC)cc34)c2c1,0,1,-4,12,16,1
COc1ccc(OCCN2CCC(C(=O)NC(C)c3cccc4ccccc34)CC2)cc1 (centres undefined),6,x,x,x,x,x
COc1cc(/C=C/C(=O)OCC(=O)N2CCCc3ccccc32)ccc1OC(F)F,-9,1,3,3,0,x
N=c1c(S(=O)(=O)c2ccc(Cl)cc2)cc2c(=O)n3ccccc3nc2n1C1CCCCC1,-7,-46*,-1,-2,-6,x
CC(=O)Nc1cccc(-c2nnc(-c3ccc(C)cc3)o2)c1,-4,1,x,x,x,x
COc1ccc(-n2c(C)c3c(OC)cccc(=O)c3c2C)cc1,-1,-3,6,9,4,5
Cc1ccc(NC(=O)/C(=C\c2cccnc2)NC(=O)c2ccco2)cc1,1,-3,29,89*,29,-2
COc1ccc(C(=O)Nc2cccc(-c3cc4ccccc4oc3=O)c2)cc1[N+](=O)[O-],4,x,6,2,10,58*
CN1C[C@@H]2C(c3ccccc3)C3(c4ccc(C#N)cc4)CC2(C3)[C@H]1c1ccccc1 (some centres undefined),4,1,3,-1,-1,-20
O=C(COC(=O)c1ccc(O)cc1)Nc1ncc(Cl)cc1Cl,5,1,7,15,14,8
COc1cccc(NC(=O)CCC(=O)Nc2cc(OC)c(NC(=O)c3cccs3)cc2OC)c1,8,1,x,x,x,x
